Records with an inconclusive call do not appear. Entries that show only a call come without a potency. The source made the active and inactive calls. Unless noted, the call rests on the fitted dose curve; in most records, active means well fitted curve in the direction sought with a large enough effect in the repeat runs; inconclusive means weak or mixed curves; inactive means no such curve, though single readings can be large; an effect the other way counts as inactive or inconclusive.
How the values were obtained:
[1] = qHTS assay to test for compound auto fluorescence at 535 nm (green) in HEK293 cells (AID 720680)
[2] = qHTS assay to test for compound auto fluorescence at 460 nm (blue) in HEK293 cell free culture (AID 720681)
Summary of the method: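 Test compounds were pinned into cell-free culture medium (DMEM with 10% FBS) and fluorescence was read directly at Ex/Em 405/460 nm. Signals were expressed as fluorescence equivalents of triamterene, with DMSO vehicle as control.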

[3] = qHTS assay to test for compound auto fluorescence at 535 nm (green) in HEK293 cell free culture (AID 720682)
Summary of the method: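 Green-channel intensity (Ex/Em 485/535 nm) was recorded from compound-treated wells containing only DMEM with 10% FBS. Fluorescein provided the equivalency standard.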

[4] = qHTS assay to test for compound auto fluorescence at 590 nm (red) in HEK293 cell free culture (AID 720683)
Summary of the method: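 Tox21 10K library compounds were pinned into cell-free DMEM with 10% FBS and fluorescence was read at excitation 540 nm. Activity is expressed as Rose Bengal sodium equivalency.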

[5] = qHTS assay to test for compound auto fluorescence at 590 nm (red) in HepG2 cell free culture (AID 720684)
Summary of the method: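 Readout: intrinsic compound fluorescence at 590 nm emission after 540 nm excitation, scaled to Rose Bengal sodium. Matrix was cell-free MEM with 10% FBS; DMSO vehicle wells served as control.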

[6] = qHTS assay to test for compound auto fluorescence at 460 nm (blue) in HepG2 cell free culture (AID 720685)
Summary of the method: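 Cell-free plates of MEM plus 10% FBS received 23 nL compound or DMSO vehicle; blue-channel (405/460 nm) intensity scored against triamterene as reference fluorophore.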

[7] = qHTS assay to test for compound auto fluorescence at 535 nm (green) in HepG2 cell free culture (AID 720686)
[8] = qHTS assay to test for compound auto fluorescence at 460 nm (blue) in HepG2 cells (AID 720687)
Summary of the method: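 Cells (2,000/well in MEM with 10% FBS) attached overnight at 37 C, then were exposed to compound or DMSO for 1 hr at 37 C, 5% CO2. Fluorescence read at Ex/Em 405/460 nm, expressed as triamterene-equivalent signal.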

[9] = molecular target: Glucocorticoid receptor (Homo sapiens) (UniProt P04150); assay: qHTS assay to identify small molecule agonists of the glucocorticoid receptor (GR) signaling pathway (AID 720691; active means well fitted activation curve with a large enough effect in the signal ratio in the repeat runs, not every such curve was filed as active; the % refers to the signal ratio; further: potency means the concentration at half of the fitted maximal effect); conditions: GR-bla HeLa, beta-lactamase reporter ratio, 18 h; activation: at 62.4 µM (top of the series)
Sequence of Glucocorticoid receptor (Homo sapiens) (P04150 whole entry, looked up): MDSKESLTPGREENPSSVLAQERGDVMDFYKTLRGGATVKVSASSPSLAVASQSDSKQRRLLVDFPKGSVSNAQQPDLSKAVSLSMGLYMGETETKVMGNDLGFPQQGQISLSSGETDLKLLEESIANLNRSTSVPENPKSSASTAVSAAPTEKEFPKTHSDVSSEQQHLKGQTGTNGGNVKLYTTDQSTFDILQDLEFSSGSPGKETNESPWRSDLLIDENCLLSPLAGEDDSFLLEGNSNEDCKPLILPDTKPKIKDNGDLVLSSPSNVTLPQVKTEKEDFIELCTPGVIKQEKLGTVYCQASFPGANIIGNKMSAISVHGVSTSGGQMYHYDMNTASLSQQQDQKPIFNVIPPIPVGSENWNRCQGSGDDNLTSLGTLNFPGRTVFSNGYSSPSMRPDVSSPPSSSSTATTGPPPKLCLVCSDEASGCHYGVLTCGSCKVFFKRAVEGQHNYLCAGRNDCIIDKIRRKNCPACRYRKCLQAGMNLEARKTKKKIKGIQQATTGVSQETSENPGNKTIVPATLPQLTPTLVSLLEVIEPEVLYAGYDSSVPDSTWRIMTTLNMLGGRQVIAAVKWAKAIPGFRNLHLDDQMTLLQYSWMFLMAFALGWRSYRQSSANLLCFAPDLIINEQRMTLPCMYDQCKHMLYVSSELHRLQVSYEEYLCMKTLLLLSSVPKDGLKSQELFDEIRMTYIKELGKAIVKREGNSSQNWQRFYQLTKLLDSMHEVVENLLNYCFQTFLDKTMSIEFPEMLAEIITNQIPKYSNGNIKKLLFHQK
Summary of the method: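 Agonist-mode qHTS in HeLa cells stably expressing a glucocorticoid-response-element beta-lactamase reporter. Fluorescence intensity read with FRET substrate (2 h, room temperature) after 18 h compound treatment at 37 C.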

[10] = qHTS assay to identify small molecule antagonists of the glucocorticoid receptor (GR) signaling pathway - cell viability counter screen (AID 720693); further: nearly all actives have a fitted effect of over 55% in size
[11] = qHTS assay for identifying genotoxic compounds that show differential cytotoxicity against isogenic chicken DT40 cell lines with known DNA damage response pathways - Rev3 mutant cell line (AID 743014); further: nearly all actives have a fitted effect of over 55% in size; further: potency means the concentration at half of the fitted maximal effect
[12] = qHTS assay to identify small molecule antagonists of the androgen receptor (AR) signaling pathway using the MDA cell line - cell viability counter screen (AID 743041; further: nearly all actives have a fitted effect of over 45% in size)
Summary of the method: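 qHTS viability read-out; MDA-kb2 AR-luc; R1881-stimulated; 16 h exposure at 37C, 0% CO2; CellTiter-Fluor, 30 min; fluorescence intensity.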

[13] = qHTS assay for identifying genotoxic compounds that show differential cytotoxicity against isogenic chicken DT40 cell lines with known DNA damage response pathways - Rad54/Ku70 mutant cell line (AID 743015); further: nearly all actives have a fitted effect of over 60% in size; further: potency means the concentration at half of the fitted maximal effect
[14] = qHTS assay to identify small molecule antagonists of the androgen receptor (AR) signaling pathway - cell viability counter screen (AID 743033; further: nearly all actives have a fitted effect of over 45% in size)
[15] = molecular target: Androgen receptor (Homo sapiens) (UniProt P10275); assay: qHTS assay to identify small molecule agonists of the androgen receptor (AR) signaling pathway using the MDA cell line (AID 743040; further: nearly all actives have a fitted effect of over 20% in size)
Sequence of Androgen receptor (Homo sapiens) (P10275 whole entry, looked up): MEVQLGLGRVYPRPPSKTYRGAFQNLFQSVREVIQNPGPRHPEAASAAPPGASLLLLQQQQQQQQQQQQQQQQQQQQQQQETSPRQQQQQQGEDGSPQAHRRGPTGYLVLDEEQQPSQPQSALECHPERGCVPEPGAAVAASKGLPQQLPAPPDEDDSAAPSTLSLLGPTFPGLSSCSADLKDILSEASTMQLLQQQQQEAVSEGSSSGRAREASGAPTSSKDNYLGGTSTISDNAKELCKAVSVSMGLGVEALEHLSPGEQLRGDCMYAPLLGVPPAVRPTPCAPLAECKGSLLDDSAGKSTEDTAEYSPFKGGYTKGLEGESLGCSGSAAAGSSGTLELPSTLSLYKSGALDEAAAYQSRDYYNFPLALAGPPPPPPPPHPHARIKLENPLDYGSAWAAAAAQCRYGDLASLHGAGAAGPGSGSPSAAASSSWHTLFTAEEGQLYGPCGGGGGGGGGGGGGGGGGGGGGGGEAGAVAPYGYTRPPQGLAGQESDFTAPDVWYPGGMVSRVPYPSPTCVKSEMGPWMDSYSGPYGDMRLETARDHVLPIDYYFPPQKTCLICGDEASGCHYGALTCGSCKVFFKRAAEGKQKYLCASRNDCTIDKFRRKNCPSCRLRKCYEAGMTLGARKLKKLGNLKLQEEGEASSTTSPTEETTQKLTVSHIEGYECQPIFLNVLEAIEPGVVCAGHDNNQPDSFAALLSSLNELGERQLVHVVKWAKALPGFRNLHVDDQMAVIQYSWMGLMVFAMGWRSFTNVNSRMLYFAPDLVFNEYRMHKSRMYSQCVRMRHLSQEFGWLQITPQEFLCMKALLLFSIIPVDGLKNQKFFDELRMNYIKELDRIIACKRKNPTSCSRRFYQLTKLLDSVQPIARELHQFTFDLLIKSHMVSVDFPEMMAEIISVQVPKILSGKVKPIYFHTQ
Summary of the method: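 Agonist activity is measured as luciferase luminescence in human MDA-kb2 cells whose MMTV reporter responds to both AR and GR. Compounds in DMSO incubate 16 h at 37C, 0% CO2, and ONE-Glo is read after 30 min.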

[16] = molecular target: Androgen receptor (Homo sapiens) (UniProt P10275); assay: qHTS assay to identify small molecule antagonists of the androgen receptor (AR) signaling pathway using the MDA cell line (AID 743042; further: nearly all actives have a fitted effect of over 55% in size)
Summary of the method: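 MDA-kb2 cells (human breast carcinoma, stably carrying an MMTV-luciferase reporter responsive to AR and GR) were plated at 3,000 cells/well and preincubated 5 hr at 37C, then given compound plus R1881 agonist for 16 h. ONE-Glo luminescence was read.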

[17] = qHTS assay for identifying genotoxic compounds that show differential cytotoxicity against isogenic chicken DT40 cell lines with known DNA damage response pathways - wild type cell line (AID 743012); further: nearly all actives have a fitted effect of over 60% in size; further: potency means the concentration at half of the fitted maximal effect
Summary of the method: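 Viability by ATP luminescence (CellTiter-Glo, 30 min RT) after 40 h compound treatment at 37 C/5% CO2, using 300 parental DNA repair-proficient DT40 cells per well.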

[18] = molecular target: Androgen receptor (Homo sapiens) (UniProt P10275); assay: qHTS assay to identify small molecule antagonists of the androgen receptor (AR) signaling pathway (AID 743035; active means well fitted inhibition curve with a large enough effect in the signal ratio in the repeat runs, not every such curve was filed as active; the % refers to the signal ratio; further: potency means the concentration at half of the fitted maximal effect)
Summary of the method: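 Antagonist mode: AR-bla HEK293 cells co-treated with test compounds and agonist R1881 for 16 h at 37C, 5% CO2. Beta-lactamase activity read as FRET fluorescence after 2 h room-temperature substrate loading.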

[19] = molecular target: Androgen receptor (Homo sapiens) (UniProt P10275); assay: qHTS assay to identify small molecule agonists of the androgen receptor (AR) signaling pathway (AID 743036; active means well fitted activation curve with a large enough effect in the signal ratio in the repeat runs, with a control signal flat, not every such curve was filed as active; the % refers to the signal ratio)
Summary of the method: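 Cell-based FRET reporter assay: HEK293 line with a UAS-beta-lactamase construct, compounds added in DMSO, 16 h exposure at 37C, then 2 h substrate step at room temperature and fluorescence intensity read.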

[20] = molecular target: Glucocorticoid receptor (Homo sapiens) (UniProt P04150); assay: qHTS assay to identify small molecule antagonists of the glucocorticoid receptor (GR) signaling pathway (AID 720692; active means well fitted inhibition curve with a large enough effect in the signal ratio in the repeat runs, not every such curve was filed as active; the % refers to the signal ratio)
Summary of the method: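 Inhibition of dexamethasone-driven (5 nM final) beta-lactamase expression was measured in GRE-reporter HeLa cells over 18 h at 37C. Fluorescence was read after 2 h with the B/G FRET substrate at room temperature.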

| Structure (SMILES) | Potency [1] | Potency [2] | Potency [3] | Potency [4] | Potency [5] | outcome [6] | Potency [7] | outcome [8] | Potency [9] | Potency [10] | Potency [11] | Potency [12] | Potency [13] | Potency [14] | Potency [15] | Potency [16] | Potency [17] | Potency [18] | Potency [19] | Potency [20] |
| --- | --- | --- | --- | --- | --- | --- | --- | --- | --- | --- | --- | --- | --- | --- | --- | --- | --- | --- | --- | --- |
| CC(=O)OCC(=O)[C@@]12OC3(CCCC3)O[C@@H]1C[C@H]1[C@@H]3CCC4=CC(=O)C=C[C@]4(C)[C@@]3(F)[C@@H](O)C[C@@]12C | inactive | inactive | inactive | inactive | inactive | inactive | inactive | inactive | 0.019 µM (active) | inactive | inactive | inactive |  |  |  |  |  |  |  |  |
| O=C(OCc1ccccc1)c1cccnc1 | inactive | inactive | inactive | inactive | inactive | inactive | inactive | inactive | inactive | inactive |  | inactive | 6.68 µM (active) |  |  |  |  |  |  |  |
| CNC(=O)[C@H](Cc1c[nH]c2ccccc12)NC(=O)[C@@H](CC(=O)NO)CC(C)C | inactive | inactive | inactive | inactive | inactive | inactive | inactive | inactive | 15.1 µM (active) | inactive |  | inactive | 33.5 µM (active) | inactive |  |  |  |  |  |  |
| C=C1c2c(Cl)ccc(O)c2C(O)=C2C(=O)[C@]3(O)C(O)=C(C(N)=O)C(=O)[C@@H](N(C)C)[C@@H]3[C@@H](O)[C@H]12 | inactive | inactive | inactive | inactive | inactive | inactive | inactive | inactive | inactive | inactive | inactive | inactive |  | inactive | inactive | inactive |  |  |  |  |
| CC(CN(C)C)CN1c2ccccc2Sc2ccc(C(F)(F)F)cc21 (stereo unspecified) | inactive | inactive | inactive | inactive | inactive | inactive | inactive | inactive | inactive |  | 7.5 µM (active) | inactive | 9.44 µM (active) |  |  |  | 5.96 µM (active) |  |  |  |
| [O]=[Bi][O]C(=O)[O][Bi]=[O] | inactive | inactive | inactive | inactive | inactive | inactive | inactive | inactive | inactive | inactive | inactive | inactive |  |  |  |  |  |  |  |  |
| CCCC1([C@H](O)C/C=C/[C@H]2[C@H](O)CC(=O)[C@@H]2CCCCCCC(=O)OC)CCC1 | inactive | inactive | inactive | inactive | inactive | inactive | inactive | inactive | inactive |  | 23.7 µM (active) |  | 13.3 µM (active) |  | inactive | inactive | 11.9 µM (active) |  |  |  |
| CCCC(=O)N1CCCN(c2nc(N)c3cc(OC)c(OC)cc3n2)CC1 | inactive | inactive | inactive | inactive | inactive | inactive | inactive | inactive |  | inactive | inactive | inactive | inactive | inactive | inactive | inactive | inactive | inactive | inactive |  |
| Clc1ccc(COC(Cn2ccnc2)c2ccc(Cl)cc2Cl)c(Cl)c1 (stereo unspecified) | inactive | inactive | inactive | inactive | inactive | inactive | inactive | inactive |  | inactive | 11.4 µM (active) | inactive | 10.1 µM (active) | inactive | inactive | inactive |  |  |  | inactive |
| CC(CN(C)C)CN1c2ccccc2S(=O)(=O)c2ccccc21 (stereo unspecified) | inactive | inactive | inactive | inactive | inactive | inactive | inactive | inactive |  | inactive | inactive | inactive | inactive | inactive | inactive | inactive | inactive | inactive | inactive |  |
| C=CC[C@@H]1/C=C(\C)C[C@H](C)C[C@H](OC)[C@H]2O[C@@](O)(C(=O)C(=O)N3CCCC[C@H]3C(=O)O[C@H](/C(C)=C/[C@@H]3CC[C@@H](O)[C@H](OC)C3)[C@H](C)[C@@H](O)CC1=O)[C@H](C)C[C@@H]2OC | inactive | inactive | inactive | inactive | inactive | inactive | inactive | inactive | inactive |  | 4.22 µM (active) |  | 6.68 µM (active) | inactive | inactive | inactive | 5.31 µM (active) | 16.9 µM (active) | inactive |  |
| CC(C)[C@@H](N)C(=O)O | inactive | inactive | inactive | inactive | inactive | inactive | inactive | inactive | inactive |  |  | inactive | inactive | inactive |  |  | inactive |  |  |  |
| CCc1ccc2c(c1)N(CC(C)CN(C)C)c1ccccc1S2 (stereo unspecified) | inactive | inactive | inactive | inactive | inactive | inactive | inactive | inactive | inactive |  | 5.31 µM (active) |  | 8.41 µM (active) |  |  |  | 6.68 µM (active) |  |  |  |
| CC(C)(C)NC(=O)[C@H]1CC[C@H]2[C@@H]3CC=C4C=C(C(=O)O)CC[C@]4(C)[C@H]3CC[C@]12C | inactive | inactive | inactive | inactive | inactive | inactive | inactive | inactive | inactive | inactive | inactive | inactive |  | inactive | inactive | inactive |  | inactive |  |  |

— PubChem BioAssay (Tox21)
